The list is not random: actives were taken first. Their share in the collection is about 10%.
GPT2 inhibitor: inhibitors of human GPT2 alanine aminotransferase; Q8TD30; AID 1671188; Recombinant GPT2, coupled pyruvate oxidase/HRP Amplex Red fluorescence; 100,000 tested, 0.25% active; Potency, µM (top dose mostly 57.7 µM), hits mostly inhibitors; also: nearly all actives have a fitted effect of over 60% in size
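Fluorescence of coupled pyruvate oxidase/HRP/Amplex Red system (50uM Amplex, 30 min, dark) reports pyruvate formed by GPT2. Enzyme reaction: 10ng/uL GPT2, 2mM L-alanine, 250uM a-KG, 30 min room temperature, pH 7.5; 50uM AOA control.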
NPR1 antag: antagonists of human natriuretic peptide receptor Npr1 | P16066 | HEK293 hNpr1 GloSensor cGMP, ANP-stimulated luminescence | Potency, µM (highest dose often 46.3 µM), most hits filed as inhibitors | 76,000 tested, 1.6% active; calls by dose curve; also: nearly all actives have a fitted effect of over 60% in size
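HEK293 cells stably expressing human Npr1 and cGMP GloSensor pGS-40F, loaded 2 h with 2% GloSensor reagent, given compound 30 min at room temperature. Luminescence read before and 20 min after 0.1 nM hNppA.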
HEK cytotox: kills HEK 293 cells | AID 1345083 | HEK 293 viability, ATP luminescence (CellTiter-Glo), 48-72 h | 94,000 tested, 6.6% active | Potency, µM (highest dose often 115 µM), actives largely listed as inhibitors; also: nearly all actives have a fitted effect of over 60% in size
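HEK 293 seeded at 250 cells/well receive compound via pintool. After 48 or 72 hr at 37 degree Celsius, 5% CO2 and 95% humidity, CellTiter-Glo is dispensed and luminescence read following 10 min at room temperature.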
3T3 cytotox: kills NIH 3T3 cells; AID 1345082; NIH 3T3 viability, CellTiter-Glo ATP luminescence, 48-72 h; Potency, µM (series often up to 96.7 µM), usual class: inhibitors; 94,000 tested, 4.3% active; also: nearly all actives have a fitted effect of over 55% in size
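ATP-dependent luminescence (CellTiter-Glo) served as the viability signal for NIH 3T3 cells treated with compound for 48 or 72 hr at 37 °C.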
FLuc inh-1: inhibitors of firefly (Photinus pyralis) luciferase; Potency, µM (highest dose often 115 µM), hits mostly inhibitors; purified P. pyralis luciferase, luminescence, biochemical; 76,000 tested, 2.5% active; AID 1347043; also: nearly all actives have a fitted effect of over 65% in size
Target sequence (P08659 whole entry, looked up): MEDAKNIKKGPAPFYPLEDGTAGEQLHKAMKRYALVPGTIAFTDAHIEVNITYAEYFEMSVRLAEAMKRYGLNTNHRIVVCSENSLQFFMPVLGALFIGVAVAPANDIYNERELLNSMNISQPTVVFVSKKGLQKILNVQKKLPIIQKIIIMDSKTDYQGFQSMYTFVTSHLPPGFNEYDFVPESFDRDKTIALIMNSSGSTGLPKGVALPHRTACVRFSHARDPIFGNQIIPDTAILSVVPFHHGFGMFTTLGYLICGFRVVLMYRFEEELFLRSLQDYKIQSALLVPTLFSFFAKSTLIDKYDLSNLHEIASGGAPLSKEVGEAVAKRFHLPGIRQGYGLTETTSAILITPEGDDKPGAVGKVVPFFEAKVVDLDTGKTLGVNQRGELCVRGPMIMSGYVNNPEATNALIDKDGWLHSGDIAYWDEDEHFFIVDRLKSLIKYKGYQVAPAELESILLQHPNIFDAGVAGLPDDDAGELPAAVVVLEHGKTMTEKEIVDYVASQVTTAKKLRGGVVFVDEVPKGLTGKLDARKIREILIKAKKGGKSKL
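Luminescence read by CCD imager after adding enzyme (10nM final) to wells holding compound, titrated in qHTS. Substrates 10uM each D-luciferin and ATP; buffer 50mM Tris acetate pH 7.5, 10mM Mg acetate, Tween-20, BSA.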
FLuc SDR -ATP: stabilizes firefly luciferase without ATP; shares compounds with FLuc inh-1; Purified FLuc-C-HiBiT, Nano-Glo HiBiT luminescence, no ATP; Potency, µM (top dose mostly 32.7 µM), hits mostly activators; 1,300 tested, 7.8% active; also: nearly all actives have a fitted effect of over 55% in size
FLuc SDR ATP: stabilizes firefly luciferase with ATP present; shares compounds with FLuc inh-1; purified FLuc-C-HiBiT + ATP, HiBiT complementation luminescence; Potency, µM (series often up to 32.7 µM), most hits filed as activators; 1,300 tested, 8.7% active;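 also: signal reports ligand binding via conformational change of the enzyme rather than luciferase catalysis; nearly all actives have a fitted effect of over 55% in size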
FLuc inh-2: firefly luciferase enzyme inhibition; 1,300 tested, 42% active; purified FLuc-C-HiBiT enzyme, luciferin luminescence; Potency, µM (top dose mostly 32.7 µM), hits mostly inhibitors; AID 1963320; shares compounds with FLuc inh-1; also: nearly all actives have a fitted effect of over 70% in size
Of the large screens only hits and unclear results are named; the others gave an inactive call (follow-up assays come after a bar, where shown). Unless noted, calls follow the shape of the dose curve; as a rule, active = well fitted curve in the direction sought with a large enough effect; inconclusive = small, poorly fitted or top-dose-only effect, or another doubt; inactive = no such curve, though single readings can be large; an effect the other way counts as inactive or inconclusive.

CCCCCCCCOc1ccc(C(=O)c2ccccc2)c(O)c1	none (no result: NPR1 antag, HEK cytotox, 3T3 cytotox, FLuc inh-1)
CCc1cccc(NC(=O)C2CCN(C(=O)c3ncn4c3COC(c3ccccc3)C4)CC2)c1 (centres undefined)	NPR1 antag inconclusive, FLuc inh-1 3.5µM | FLuc SDR -ATP inactive | FLuc SDR ATP 1.2µM | FLuc inh-2 1.8µM
CCN(CC)Cc1nc(C2(O)CCN(Cc3ccccc3O)CC2)cs1	3T3 cytotox inconclusive
O=C(c1ccncc1)N1CCCC(n2cc(-c3nc(-c4ccccc4)no3)nn2)C1 (centres undefined)	3T3 cytotox inconclusive, FLuc inh-1 inconclusive
OCCC1CCN(c2ccc(-c3nc(CCCc4ccccc4)no3)cn2)CC1	none
O=c1c2nc(N3CCC(c4ccccc4)CC3)ccc2ncn1C1CC1	NPR1 antag inconclusive, HEK cytotox 89µM, 3T3 cytotox inconclusive, FLuc inh-1 1.4µM | FLuc SDR -ATP 20µM | FLuc SDR ATP inconclusive | FLuc inh-2 3.6µM
CC(C)c1ccc(NC(=O)C2CCN(C(=O)c3ncn4c3COC(c3ccccc3)C4)CC2)cc1 (centres undefined)	FLuc inh-1 2.5µM | FLuc SDR -ATP inactive | FLuc SDR ATP inconclusive | FLuc inh-2 3.5µM
Clc1ccc(OCc2nc3ccccc3n2Cc2ccccc2)c(Cl)c1	none (no result: GPT2 inhibitor, NPR1 antag, HEK cytotox, 3T3 cytotox, FLuc inh-1) | FLuc SDR -ATP inactive | FLuc SDR ATP inactive | FLuc inh-2 inconclusive
Cc1ccc(CN2C(=O)OC(c3cccc(NC(=O)c4ccc(C)cc4)c3)C2C(=O)NCC(C)C)cc1 (centres undefined)	NPR1 antag inconclusive, HEK cytotox inconclusive, FLuc inh-1 7.1µM | FLuc SDR -ATP inactive | FLuc SDR ATP 11µM | FLuc inh-2 inconclusive
Cc1ccc(C2Cn3cnc(C(=O)N4CCC(C(=O)NCc5ccco5)CC4)c3CO2)cc1 (centres undefined)	FLuc inh-1 14µM | FLuc SDR -ATP inactive | FLuc SDR ATP inconclusive | FLuc inh-2 inconclusive
CC(C)NC(=O)N(C1CC1)C1CCOC2(CCN(C(=O)Cc3ccsc3)CC2)C1 (centres undefined)	none (no result: NPR1 antag, FLuc inh-1)
COc1cccc(OCc2nc3ccccc3n2Cc2ccccc2)c1	none (no result: GPT2 inhibitor, NPR1 antag, HEK cytotox, 3T3 cytotox, FLuc inh-1) | FLuc SDR -ATP inactive | FLuc SDR ATP inactive | FLuc inh-2 inactive
CC(C)c1ccc(NC(=O)O[C@@H]2CO[C@H]3[C@@H]2OC[C@@H]3NS(=O)(=O)c2cccs2)cc1	HEK cytotox inconclusive, 3T3 cytotox inconclusive, FLuc inh-1 11µM | FLuc SDR -ATP inactive | FLuc SDR ATP inactive | FLuc inh-2 inconclusive
CC1(c2ccccc2)CCCN(c2cncc(C(=O)N3CCOCC3)n2)C1 (centres undefined)	HEK cytotox inconclusive
O=C(NCc1ccncc1)C1CCN(C(=O)c2ncn3c2COC(c2ccccc2)C3)CC1 (centres undefined)	NPR1 antag inconclusive, FLuc inh-1 2.8µM | FLuc SDR -ATP inactive | FLuc SDR ATP 0.88µM | FLuc inh-2 1.8µM
COc1ccc(-c2nnc3ccc(NCCc4ccccn4)nn23)nc1	3T3 cytotox inconclusive
COc1ccc(C(=O)N[C@@H]2CN(Cc3cccc(OC)c3)CCC[C@H]2O)cc1	none
O=C(c1ccccn1)N1CCC2(CC(c3cccnc3)=NO2)C1 (centres undefined)	none (no result: NPR1 antag, FLuc inh-1)
CN1CCN(N)CC1	none (no result: NPR1 antag, HEK cytotox, 3T3 cytotox, FLuc inh-1)
O=C(Nc1ccc(F)c(F)c1)C1CCN(C(=O)c2ncn3c2COC(c2ccccc2)C3)CC1 (centres undefined)	NPR1 antag inconclusive, FLuc inh-1 1µM | FLuc SDR -ATP inactive | FLuc SDR ATP 0.56µM | FLuc inh-2 0.99µM
CC(C)c1cccc(NC(=O)C2CCN(C(=O)c3ncn4c3COC(c3ccccc3)C4)CC2)c1 (centres undefined)	HEK cytotox inconclusive, FLuc inh-1 3.5µM | FLuc SDR -ATP inactive | FLuc SDR ATP inconclusive | FLuc inh-2 7.9µM
c1ccc(C(CNc2nccc(-c3ccncc3)n2)N2CCOCC2)nc1 (centres undefined)	none
Cc1nn(-c2ccccc2)c2c1C(C1CC1)N(C1CN(C(=O)c3ccncc3)C1)C2=O (centres undefined)	none (no result: GPT2 inhibitor, NPR1 antag, FLuc inh-1)
Fc1ccc(CNC2(Cc3cc(-c4ccccn4)on3)COC2)cc1	HEK cytotox inconclusive
CCOc1ccc(NC(=O)C2CCN(C(=O)c3ncn4c3COC(c3ccccc3)C4)CC2)cc1 (centres undefined)	FLuc inh-1 13µM | FLuc SDR -ATP inactive | FLuc SDR ATP inconclusive | FLuc inh-2 7µM
Cc1cc(C)n(Cc2cccc(C(=O)N3Cc4ccccc4C(O)C3)c2)n1 (centres undefined)	HEK cytotox inconclusive, 3T3 cytotox inconclusive
CCc1c(C)nn(CCNC(=O)c2cc(S(N)(=O)=O)ccc2F)c1C	none
Cc1ccc(C2=CC(c3ccccc3F)n3c(nc4ccccc43)N2)cc1C (centres undefined)	none (no result: GPT2 inhibitor, NPR1 antag, HEK cytotox, 3T3 cytotox, FLuc inh-1) | FLuc SDR -ATP inconclusive | FLuc SDR ATP inconclusive | FLuc inh-2 3.1µM
COc1ccc(CN2CCC3(C2)C(=O)Nc2ccccc23)cc1 (centres undefined)	HEK cytotox inconclusive (no result: NPR1 antag, FLuc inh-1)
O=C(Nc1cccc(-c2nnc3n2CCCC3)c1)c1ccccc1Cl	none
CCC1=C(C(=O)OC)C(c2ccccc2)N2C(CC(=O)N3CCC(C)CC3)=CSC2=N1 (centres undefined)	HEK cytotox inconclusive, 3T3 cytotox inconclusive
CC(C)(CC(=O)O)CC(=O)N1Cc2[nH]cnc2C[C@H]1c1nc(Cc2ccccc2)no1	none | FLuc SDR -ATP inactive | FLuc SDR ATP inactive | FLuc inh-2 inactive
O=C1CCCCC(Cc2ccccc2)(C(=O)NC2CCS(=O)(=O)C2)N1 (centres undefined)	none
Nc1nc2c(nc(Br)n2[C@@H]2O[C@@H]3COP(=O)(O)O[C@H]3[C@H]2O)c(=O)[nH]1	none (no result: NPR1 antag, HEK cytotox, 3T3 cytotox, FLuc inh-1)
O=c1[nH]nc2n1CCCCC2	none | FLuc SDR -ATP inactive | FLuc SDR ATP inactive | FLuc inh-2 inactive
O=C(NCCCc1ccccc1)C1CCCN(Cc2cccc(-c3cccs3)c2)C1 (centres undefined)	HEK cytotox inconclusive, 3T3 cytotox inconclusive (no result: NPR1 antag, FLuc inh-1)
O=c1c2nc(-c3ccccc3C(F)(F)F)ccc2ncn1C1CC1	3T3 cytotox inconclusive
